As usually defined, the inhibition is the change of the read-out against control, counted positive when it falls.

Several values for one entry are separate records, joined by “and”; a condition that tells them apart may be missing. Equal values may be shown once.

The first test deals with Solute carrier family 2, facilitated glucose transporter member 1 (Homo sapiens) (UniProt P11166). The experiment in a line: ST_JUDE_LEISH: Cytotoxicity at 2uM final concentration against transgenic Leishmania Mexicana promastigotes LmGLUT1 that are glucose transport deficient and complemented with the human glucose transporter GLUT1. Activity is measured by DNA content using SYBR green in vitro. It is filed as functional.
Solute carrier family 2, facilitated glucose transporter member 1 (Homo sapiens), sequence (P11166 whole entry): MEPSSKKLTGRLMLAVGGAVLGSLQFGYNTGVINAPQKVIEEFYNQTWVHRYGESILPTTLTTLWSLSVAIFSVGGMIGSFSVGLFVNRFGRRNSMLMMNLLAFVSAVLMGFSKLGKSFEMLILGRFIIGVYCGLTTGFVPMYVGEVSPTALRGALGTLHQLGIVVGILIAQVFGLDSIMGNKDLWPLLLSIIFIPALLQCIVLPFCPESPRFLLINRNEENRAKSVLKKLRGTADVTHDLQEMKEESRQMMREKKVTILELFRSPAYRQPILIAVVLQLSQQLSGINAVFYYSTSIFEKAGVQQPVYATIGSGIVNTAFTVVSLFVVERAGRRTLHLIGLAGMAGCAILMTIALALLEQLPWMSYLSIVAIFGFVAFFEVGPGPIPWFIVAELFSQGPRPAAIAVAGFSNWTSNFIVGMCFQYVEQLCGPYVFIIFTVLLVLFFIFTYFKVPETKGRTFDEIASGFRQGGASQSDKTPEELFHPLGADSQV
Turning to `CC(C)(C)CNCC(C)(C)c1nc(-c2ccc(Cl)c(O)c2)c(-c2ccncc2)[nH]1`, the inhibition was -1.13%.

In the case of `COc1cccc(CCNCc2ccc(-c3cccc(CNC4CCCC4)c3)cc2)c1`, the inhibition was 7.38%.

For the compound `O=C(Nc1ccc([N+](=O)[O-])cc1Cl)c1cc2ccccc2cc1O`, the inhibition amounted to 0.6%.

With `N=C(N)c1ccc(NCc2cccc(C(=O)O)c2)cc1`, the inhibition is 1.02%.

For the compound `CN(C)c1cc(C(=O)N[C@@H](Cc2ccccc2)[C@H](O)CNC2CCCCC2)cc2[nH]ccc12`, the inhibition amounted to 5.43%.

With `FC(F)(F)c1ccc2c(NCCNc3ccnc4cc(C(F)(F)F)ccc34)ccnc2c1`, the inhibition was found to be 2.33%.

For `Cc1cnc2cc3c(cc2c1N1CCN(C)CC1)NCC3`, the inhibition is -0.55%.

On to `O=C(Nc1cccc(CN2CCCN(Cc3ccc(O)cc3)CC2)c1)c1ccc2ccccc2n1`, for which the inhibition worked out at 2.74%.

On to `Cc1cccc2nc(-c3cccc(-c4cccc(NC(=O)c5ccncc5)c4)c3)[nH]c12`, for which the inhibition stood at 3.32%.

Turning to `O=S(=O)(NC1CCCCN(Cc2ccccc2O)C1)c1ccc(C(F)(F)F)cc1` (stereo not given), the inhibition is 1.87%.

Consider `CCOC(=O)C1=C(C)NC2=C(C(=O)CC(C)(C)C2)C1c1ccc(Br)cc1` (stereo not given), for which the inhibition is 1.77%.

Turning to `O=C(Nc1ccc(Cn2ncc(N3CCCNCC3)c(Cl)c2=O)cc1)Nc1ccc(-c2ccccc2)cc1`, the inhibition is -0.52% and 1.84%.

Regarding `O=C(Nc1cccc(-c2cccc(-c3nc4cc(C(F)(F)F)ccc4[nH]3)c2)c1)c1cccnc1`, the inhibition was 0.56%.

For the compound `O=C(Nc1ccc(OC(F)(F)F)cc1)NC1CCN(c2ccnc3ccccc23)C1` (stereo not given), the inhibition was determined as 3.08%.

Turning to `CC(C)C(=O)NC(NC(=S)Nc1ccc(Br)cc1)C(Cl)(Cl)Cl` (stereo not given), the inhibition was -2.18%.

For `Cc1cc(N[C@@H](Cc2ccccc2)C(=O)NCc2cccc(F)c2)nc(NCc2ccccc2C)n1`, the inhibition worked out at 5.14%.

Take `Cc1ccc(C(=O)Nc2cc(S(=O)(=O)N3CCCC3)ccc2OCC(F)(F)F)cc1`: the inhibition was found to be 3.23%.

For the compound `CC(Nc1ccc2c(c1)OCCO2)C(=O)Nc1cc(C(F)(F)F)ccc1N1CCOCC1` (stereo not given), the inhibition came to 7.38%.

`N#Cc1ccc(-c2ccc(C(=O)NCCCCN3CCC(c4cn(CCO)c5ccccc45)CC3)cc2)cc1`: the inhibition is -0.57%.

With `CCCc1ccc(N2C(N)=NC(N)=NC2(C)C)cc1`, the inhibition amounted to 1.9%.

For the compound `CCNc1cc(C(=O)N[C@@H](Cc2ccccc2)[C@H](O)CNC(C)(C)c2cccc(OC)c2)cc(N2CCCC2=O)c1`, the inhibition stood at 0.14%.

Turning to `CC(C)CN(Cc1c(O)ccc2[nH]c(-c3ccc(F)cc3F)nc12)CC(C)C`, the inhibition was 11.1%.

`O=C(Nc1ccc(CN2CCOCC2)cc1)c1ccc(-c2ccc(Cl)cc2)o1`: the inhibition is -0.08%.

Regarding `Cc1cccc2nc(-c3cccc(-c4ccc(NC(=O)C(=O)c5cccn5C)cc4)c3)[nH]c12`, the inhibition was 2.86%.

For `CC(C)CN1CCCN(Cc2cccc(NC(=O)c3ccc(-c4ccccc4)cc3)c2)CC1`, the inhibition was found to be 0.53%.

Consider `O=C(N/N=C/c1nc2ccccc2[nH]1)c1cccc([N+](=O)[O-])c1`, for which the inhibition was 2.46%.

Take `CCCOc1ccc(NC(=O)c2cccs2)cc1Cl`: the inhibition was found to be 10%.

As to `CC(=O)Nc1ccc(OCCCN(Cc2ccccc2C(F)(F)F)c2ccc(C(F)(F)F)c(C#N)c2)c(Cl)c1`, the inhibition is 6.79%.

With `CCCN(CCC)CCOc1ccc(C(O)(C#CC(O)(c2ccc(OCCN(CCC)CCC)cc2)c2cccc(Cl)c2)c2cccc(Cl)c2)cc1` (stereo not given), the inhibition worked out at 7.1%.

As to `COc1ccc(NC(=O)Nc2cc(C)nc3cccnc23)cc1Cn1ccnc1`, the inhibition is 1.73%.

`COc1ccc(OC)c(NC(=O)c2c(-c3c(F)cccc3Cl)noc2C)c1`: the inhibition came out at 5.12%.

As for `COc1ccc2nccc([C@@H](O)CN3CCC(NC[C@H](Cc4ccccc4)NC(=O)OC(C)(C)C)CC3)c2c1`, the inhibition was determined as 3.73%.

In the case of `CC(C)COc1ccc(C(O)C(CN2CCCCC2)c2ccccc2)cc1` (stereo not given), the inhibition came out at 5.44%.

On to `COc1cc2c(cc1NC(=O)CN1CCN(C(=O)c3ccco3)CC1)oc1ccccc12`, for which the inhibition was determined as 4.29%.

On to `CC(=O)Nc1ccc(C(=O)Nc2ccc(-c3cccc(-c4nc5cc(F)ccc5[nH]4)c3)cc2)cn1`, for which the inhibition was 0.13%.

In the case of `CC(C)S(=O)(=O)N1CCN(Cc2ccc3c(c2)nc(NC(=O)c2ccsc2)n3C[C@H](O)c2ccccc2)CC1`, the inhibition came out at 2.63%.

With `COc1ccc2nccc([C@@H](O)CN3CCC(NC(=O)C(c4cc5ccccc5o4)N4CCN(c5ccccc5OC)CC4)CC3)c2c1` (stereo not given in full), the inhibition was determined as 1.2%.

`O=C(Nc1cccc(-c2cccc(-c3nc4ccccc4[nH]3)c2)c1)c1cccnc1`: the inhibition stood at 2.95%.

For `Nc1ncc(-c2ccccc2)cc1-c1nc2cc(Cl)c(F)cc2[nH]1`, the inhibition is 7.29%.

In the case of `O=C(CCNc1ccnc(NCC2CCCCC2)n1)Nc1ccccc1`, the inhibition came to 7.25%.

A further test has as its target Hexose transporter 1 (Plasmodium falciparum) (UniProt O97467). The test is described as follows: ST_JUDE_LEISH: Cytotoxicity at 2uM final concentration against transgenic Leishmania Mexicana promastigotes LmPfHT that are glucose transport deficient and complemented with the Plasmodium falciparum hexose transporter. Activity is measured by DNA content using SYBR green in vitro. It is filed as functional.
For `CC(C)(C)CNCC(C)(C)c1nc(-c2ccc(Cl)c(O)c2)c(-c2ccncc2)[nH]1`, the inhibition amounted to 0%.

Regarding `COc1cccc(CCNCc2ccc(-c3cccc(CNC4CCCC4)c3)cc2)c1`, the inhibition was 5.19%.

Regarding `O=C(Nc1ccc([N+](=O)[O-])cc1Cl)c1cc2ccccc2cc1O`, the inhibition was 1.59%.

With `N=C(N)c1ccc(NCc2cccc(C(=O)O)c2)cc1`, the inhibition is 1.06%.

Regarding `CN(C)c1cc(C(=O)N[C@@H](Cc2ccccc2)[C@H](O)CNC2CCCCC2)cc2[nH]ccc12`, the inhibition is 4.72%.

Turning to `FC(F)(F)c1ccc2c(NCCNc3ccnc4cc(C(F)(F)F)ccc34)ccnc2c1`, the inhibition stood at 0.31%.

Turning to `Cc1cnc2cc3c(cc2c1N1CCN(C)CC1)NCC3`, the inhibition was -0.98%.

Regarding `O=C(Nc1cccc(CN2CCCN(Cc3ccc(O)cc3)CC2)c1)c1ccc2ccccc2n1`, the inhibition is 2.83%.

As to `Cc1cccc2nc(-c3cccc(-c4cccc(NC(=O)c5ccncc5)c4)c3)[nH]c12`, the inhibition was determined as 3.01%.

Regarding `O=S(=O)(NC1CCCCN(Cc2ccccc2O)C1)c1ccc(C(F)(F)F)cc1` (stereo not given), the inhibition stood at 4.93%.

`CCOC(=O)C1=C(C)NC2=C(C(=O)CC(C)(C)C2)C1c1ccc(Br)cc1` (stereo not given): the inhibition came out at 0.63%.

As for `O=C(Nc1ccc(Cn2ncc(N3CCCNCC3)c(Cl)c2=O)cc1)Nc1ccc(-c2ccccc2)cc1`, the inhibition was 0.35% and 2.4%.

As for `O=C(Nc1cccc(-c2cccc(-c3nc4cc(C(F)(F)F)ccc4[nH]3)c2)c1)c1cccnc1`, the inhibition is 0.29%.

As for `O=C(Nc1ccc(OC(F)(F)F)cc1)NC1CCN(c2ccnc3ccccc23)C1` (stereo not given), the inhibition is 2.41%.

Regarding `CC(C)C(=O)NC(NC(=S)Nc1ccc(Br)cc1)C(Cl)(Cl)Cl` (stereo not given), the inhibition came out at 2.18%.

In the case of `Cc1cc(N[C@@H](Cc2ccccc2)C(=O)NCc2cccc(F)c2)nc(NCc2ccccc2C)n1`, the inhibition was 4.67%.

Regarding `Cc1ccc(C(=O)Nc2cc(S(=O)(=O)N3CCCC3)ccc2OCC(F)(F)F)cc1`, the inhibition is 4.19%.

As to `CC(Nc1ccc2c(c1)OCCO2)C(=O)Nc1cc(C(F)(F)F)ccc1N1CCOCC1` (stereo not given), the inhibition amounted to 8.1%.

In the case of `N#Cc1ccc(-c2ccc(C(=O)NCCCCN3CCC(c4cn(CCO)c5ccccc45)CC3)cc2)cc1`, the inhibition is -0.13%.

Consider `CCCc1ccc(N2C(N)=NC(N)=NC2(C)C)cc1`, for which the inhibition amounted to 1.17%.

As for `CCNc1cc(C(=O)N[C@@H](Cc2ccccc2)[C@H](O)CNC(C)(C)c2cccc(OC)c2)cc(N2CCCC2=O)c1`, the inhibition came to 1.76%.

Take `CC(C)CN(Cc1c(O)ccc2[nH]c(-c3ccc(F)cc3F)nc12)CC(C)C`: the inhibition stood at 10.8%.

As to `O=C(Nc1ccc(CN2CCOCC2)cc1)c1ccc(-c2ccc(Cl)cc2)o1`, the inhibition is -0.82%.

Take `Cc1cccc2nc(-c3cccc(-c4ccc(NC(=O)C(=O)c5cccn5C)cc4)c3)[nH]c12`: the inhibition worked out at 0.6%.

For `CC(C)CN1CCCN(Cc2cccc(NC(=O)c3ccc(-c4ccccc4)cc3)c2)CC1`, the inhibition came out at 0.24%.

`O=C(N/N=C/c1nc2ccccc2[nH]1)c1cccc([N+](=O)[O-])c1`: the inhibition came out at 1%.

As for `CCCOc1ccc(NC(=O)c2cccs2)cc1Cl`, the inhibition came out at 8.57%.

Turning to `CC(=O)Nc1ccc(OCCCN(Cc2ccccc2C(F)(F)F)c2ccc(C(F)(F)F)c(C#N)c2)c(Cl)c1`, the inhibition worked out at 5.68%.

Regarding `CCCN(CCC)CCOc1ccc(C(O)(C#CC(O)(c2ccc(OCCN(CCC)CCC)cc2)c2cccc(Cl)c2)c2cccc(Cl)c2)cc1` (stereo not given), the inhibition came to 4.78%.

For `COc1ccc(NC(=O)Nc2cc(C)nc3cccnc23)cc1Cn1ccnc1`, the inhibition stood at 1.25%.

`COc1ccc(OC)c(NC(=O)c2c(-c3c(F)cccc3Cl)noc2C)c1`: the inhibition was found to be 3.64%.

Turning to `COc1ccc2nccc([C@@H](O)CN3CCC(NC[C@H](Cc4ccccc4)NC(=O)OC(C)(C)C)CC3)c2c1`, the inhibition was 2.02%.

For `CC(C)COc1ccc(C(O)C(CN2CCCCC2)c2ccccc2)cc1` (stereo not given), the inhibition was 1.93%.

In the case of `COc1cc2c(cc1NC(=O)CN1CCN(C(=O)c3ccco3)CC1)oc1ccccc12`, the inhibition was 2.47%.

As for `CC(=O)Nc1ccc(C(=O)Nc2ccc(-c3cccc(-c4nc5cc(F)ccc5[nH]4)c3)cc2)cn1`, the inhibition was determined as 1.66%.

With `CC(C)S(=O)(=O)N1CCN(Cc2ccc3c(c2)nc(NC(=O)c2ccsc2)n3C[C@H](O)c2ccccc2)CC1`, the inhibition turned out to be 1%.

Turning to `COc1ccc2nccc([C@@H](O)CN3CCC(NC(=O)C(c4cc5ccccc5o4)N4CCN(c5ccccc5OC)CC4)CC3)c2c1` (stereo not given in full), the inhibition turned out to be 0.92%.

Take `O=C(Nc1cccc(-c2cccc(-c3nc4ccccc4[nH]3)c2)c1)c1cccnc1`: the inhibition came out at 2.73%.

As for `Nc1ncc(-c2ccccc2)cc1-c1nc2cc(Cl)c(F)cc2[nH]1`, the inhibition is 8.28%.

Consider `O=C(CCNc1ccnc(NCC2CCCCC2)n1)Nc1ccccc1`, for which the inhibition was determined as 5.25%.

(Values after ChEMBL document CHEMBL3433997, “St. Jude Leishmania screening dataset” (2016).)
